Results reported in PubChem BioAssay AID777 (Sanford-Burnham Center for Chemical Genomics, 2007).
The whole screen tested about 96,000 compounds, of which about 19,000 (20%) were called active. These entries were drawn from the full list. Unmarked numbers belong to inactive results.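 How the source made its calls: active means blocking of liver enzyme CYP2C9 beyond about 50% at 5 µM (limit read from the data); inactive means the rest.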

Target: Cytochrome P450 2C9 (Homo sapiens) (UniProt P11712)
Test: blockers of cytochrome P450 2C9 activity – biochemical, luminescence, ADME assay, primary screen (AID 777)
Conditions: CYP2C9 Supersomes, luciferin-H conversion, at 5 µM, hits give high values

Sequence of Cytochrome P450 2C9 (Homo sapiens) (P11712 whole entry, looked up): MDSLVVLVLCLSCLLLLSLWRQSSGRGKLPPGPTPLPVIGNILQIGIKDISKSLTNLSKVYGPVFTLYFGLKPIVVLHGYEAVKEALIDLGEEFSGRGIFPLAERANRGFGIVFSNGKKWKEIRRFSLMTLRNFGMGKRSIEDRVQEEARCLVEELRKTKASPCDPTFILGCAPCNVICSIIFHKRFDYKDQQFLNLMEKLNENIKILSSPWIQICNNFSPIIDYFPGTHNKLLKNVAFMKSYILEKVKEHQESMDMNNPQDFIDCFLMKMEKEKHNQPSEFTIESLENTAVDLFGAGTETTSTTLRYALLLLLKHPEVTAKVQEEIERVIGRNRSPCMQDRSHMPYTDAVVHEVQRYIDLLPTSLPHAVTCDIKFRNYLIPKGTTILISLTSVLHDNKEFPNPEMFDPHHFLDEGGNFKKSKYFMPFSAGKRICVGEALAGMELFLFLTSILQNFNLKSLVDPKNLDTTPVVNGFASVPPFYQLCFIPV

Compared with `CCCC(=O)N(CCc1ccccc1)Cc1nc2ccccc2c(=O)[nH]1`, `CCOC(=O)c1ccc(N2C(=O)CC(N(C)Cc3ccccc3)C2=O)cc1` (centres undefined) is lower in inhibition: 38.3% for the first, -9.5% for the second.

Going from `COc1nc(-c2ccc(Cl)cc2)ccc1-c1noc(-c2cccs2)n1` to `CCc1ccc2oc(-c3ccc(N)cc3)nc2c1`, the inhibition falls from 23.2% to -59.8%.

Going from `C=CCNC(=O)c1csc(-c2ccccc2)n1` to `CCOC(=O)c1sc2nc(SC)nc(-c3ccccc3)c2c1N`, the inhibition falls from 35.2% to 13.3%.

Compared with `CCCn1c(=O)c2ccccc2n2c(SCC(=O)/C(C#N)=C(\C)N)nnc12`, `C/C(N)=C(\C#N)C(=O)NCCc1ccccn1` is lower in inhibition: 14.3% for the first, -7.1% for the second.

First: CCOc1ccccc1NC(=O)CCc1ccc(C)o1
Second: CCCNC(=O)c1ccccc1NC(=O)CSCc1ccc(OC)cc1
The inhibition of the first is lower: -185% for the first, 15.3% for the second.

Compared with `CC1=NCCN1S(=O)(=O)c1ccc(Br)c(C)c1`, `COC(=O)c1ccc(S(=O)(=O)N2CCC(c3nc4ccccc4o3)CC2)cc1` is higher in inhibition: -80.5% for the first, 16.8% for the second.

First: CCCCOc1ccc(CSC(=N)N)cc1[N+](=O)[O-]
Second: CCCOc1ccccc1-c1nc(SCCC(=O)O)n[nH]1
The inhibition of the first is higher: 20% for the first, -1.3% for the second.

Compared with `Cn1ncc2c(Nc3cccc4ccccc34)ncnc21`, `CC1=NN(Cc2ccccc2)C(=O)/C1=C/c1ccc(N(C)C)cc1` is higher in inhibition: -1.5% for the first, 14.4% for the second.

Compared with `O=C1COc2ccc(NC(=O)N3CCN(c4ccc(F)cc4)CC3)cc2N1`, `O=C(CSc1nc2ccccc2o1)N1CCN(c2ccccc2)CC1` is higher in inhibition: 19.5% for the first, 29.7% for the second.

Going from `CC1=NC2(CCCc3c2no[n+]3[O-])N(O)C1(C)C` (centres undefined) to `Cc1nc([N+](=O)[O-])nn1C12CC3CC(CC(Br)(C3)C1)C2`, the inhibition rises from 11.5% to 18.8%.

Compared with `O=S1(=O)CCN2C(=N1)SC1=C2CCN(Cc2ccccc2)C1`, `c1ccc(COc2nsnc2N2CCOCC2)cc1` is higher in inhibition: 0.4% for the first, 30.3% for the second.

First: COC(=O)CN(C(=S)Nc1ccc(Cl)cc1)C1CC(=O)N(c2ccc(OC)cc2)C1=O (centres undefined)
Second: COc1ccc(OC)c(NC(=O)c2cnn(-c3ccccc3Cl)c2NC(=O)c2ccco2)c1
The inhibition of the first is higher: 43.6% for the first, 24.5% for the second.

First: COC(=O)c1ccccc1NC(=O)CSc1ccccn1
Second: COC(=O)c1ccc(NC(=O)c2ccco2)cc1
The inhibition of the first is lower: -10.9% for the first, 24% for the second.

Going from `Cc1cnc(NC(=O)CSc2c(Cl)cccc2Cl)s1` to `Cc1nnsc1S(=O)(=O)Cc1ccccc1Cl`, the inhibition rises from 1.4% to 3.2%.

Going from `CCn1c(SC)nc(O)c(C(c2ccc(OC)c(O)c2)c2c(O)nc(SC)n(CC)c2=O)c1=O` to `Cc1cc(C)c2c(c1)cc(C)c1nnc(SCC(=O)Nc3cc(C)on3)n12`, the inhibition falls from 23.3% to 10.5%.

Compared with `Cc1cc(C)nc(SCc2nnc(SCC(=O)OC3CCCCC3)o2)n1`, `CCOC(=O)CSc1nnc(-c2ccco2)n1C` is lower in inhibition: 7% for the first, -20.3% for the second.

Compared with `Nc1cc(=O)nc(SCc2ccccc2)n1Cc1ccco1`, `O=C(C1=C(O)C(=O)N(Cc2ccccc2)C1c1ccco1)c1ccco1` (centres undefined) is higher in inhibition: 7.5% for the first, 24% for the second.

Compared with `CN(C)c1cc[n+](Cc2ccccc2)cc1`, `CC12CN(Cc3ccccc3)CC(C)(CN(Cc3ccccc3)C1)C2=NO` is lower in inhibition: 2.2% for the first, -1.5% for the second.

Compared with `CCOC(=O)N1CCN(Cc2oc(CO)cc(=O)c2O)CC1`, `CCn1cc(C(=O)N2CCN(C3CCCCC3)CC2)c2cc(OC)c(OC)cc2c1=O` is higher in inhibition: -4.5% for the first, 19% for the second.

Compared with `Cc1ccc(-c2cc(C(=O)Nc3nn[nH]n3)c3ccccc3n2)c(C)c1`, `CC(C)(C)Cc1nnc(NC(=O)c2cc(-c3ccccc3)nc3ccccc23)s1` is lower in inhibition: 23.9% for the first, 11.3% for the second.

Going from `COc1cccc(-c2nc(S(=O)(=O)c3ccccc3)c(N3CCOCC3)o2)c1` to `Cc1cc(Oc2ccccc2)nc(N2CCOCC2)n1`, the inhibition falls from 27.5% to 26.5%.

Compared with `O=C(O)CSCc1ccc(C(=O)O)o1`, `CCCOC(=O)CC1C(=O)NCCN1Cc1ccc(F)cc1` (centres undefined) is lower in inhibition: 13.1% for the first, 6.4% for the second.

First: CSc1ccc(S(=O)(=O)NCc2ccc(Cl)cc2)cc1
Second: O=C(O)c1ccc(F)c(S(=O)(=O)Nc2ccccc2)c1
The inhibition of the first is lower: -49.2% for the first, 17% for the second.

Compared with `Cc1cc2ncn(CCCCOc3ccccc3)c2cc1C`, `Cc1nc2nc(COc3ccccc3)[nH]n2c(=O)c1C` is lower in inhibition: 27.5% for the first, 1.1% for the second.

Going from `CCOC(=O)c1cccc(NC(=O)CCc2c(C)nc3ncnn3c2C)c1` to `CCOC(=O)c1ccc(NC(=O)Cn2nnc(-c3ccc(C)cc3)n2)cc1`, the inhibition rises from 15.2% to 32%.

Going from `CCOC(=O)c1cn(CC(=O)Nc2ccc(C(C)C)cc2)nn1` to `CCOC(=O)c1ccc(NC(=O)CS(=O)(=O)c2cn(CC)c3ccccc23)cc1`, the inhibition rises from 17.6% to 20.9%.

Compared with `CCCc1nc2scc(-c3ccc(C)cc3)c2c(=O)n1N`, `Cc1ccc2nc(SCc3nnc(-c4ccccc4[N+](=O)[O-])o3)c(C#N)cc2c1` is lower in inhibition: 27.6% for the first, 20% for the second.

Compared with `COc1ccc(CNC(=O)CCn2cccc2)cc1`, `C=CCn1c(=N)n(CC(O)COc2ccc(OC)cc2)c2ccccc21` (centres undefined) is lower in inhibition: 20.4% for the first, -0.2% for the second.

Compared with `CC(C)(CNCC(O)c1ccccc1)N1CCOCC1` (centres undefined), `CC(CN1CCCCC1)OC(=O)c1ccccc1Cl` (centres undefined) is higher in inhibition: -3.5% for the first, 9.2% for the second.

Going from `CCOC(=O)C1(Cc2ccc(O)cc2)NC(c2ccccc2F)C2C(=O)N(C)C(=O)C21` (centres undefined) to `CCC(CC)C(=O)N1CC(=O)Nc2ccc(Br)cc2C1c1ccccc1` (centres undefined), the inhibition rises from -15.1% to 49.6%.

Going from `CCOC(=O)N1CC=C2C(C#N)=C(N)C(C#N)(C#N)[C@H](c3cccs3)[C@H]2C1` to `CCN1CC=C2C(C#N)=C(N)C(C#N)(C#N)[C@H](c3ccoc3)[C@H]2C1`, the inhibition falls from 11.7% to -2.3%.

Compared with `CCOc1ccc(C(=O)NC(C(=O)NCc2ccccn2)C(C)C)cc1` (centres undefined), `COC(=O)[C@@H](NC(=O)NCc1cccc(OC)c1)C(C)C` is lower in inhibition: 6.7% for the first, -12.5% for the second.

Going from `O=C(Nc1cccc(C(=O)N2CCCC2)c1)c1ccccc1` to `COc1ccccc1N1CCN(C(=O)c2ccc(S(=O)(=O)N3CCCCC3)cc2)CC1`, the inhibition rises from 31.3% to 45.8%.

Compared with `Cc1cc(C)cc(NC(=O)c2cccc(NC(=O)C3C4CC5OC(=O)C3C5C4)c2)c1` (centres undefined), `Cc1ccnc(NC(=O)c2ccc(NC(=O)c3ccco3)cc2)c1` is higher in inhibition: -1.1% for the first, -0.6% for the second.

Compared with `Fc1ccc(-c2nnc(CSc3nnc(-c4ccc5c(c4)OCO5)o3)o2)cc1`, `COCCCn1c(CCC(=O)O)ccc1-c1ccc(F)cc1` is higher in inhibition: -13.3% for the first, 39.8% for the second.

Compared with `CCn1cc(C(=O)N/N=C(/C)c2ccc(F)cc2)c(=O)c2cc(F)c(N3CCCC3)cc21`, `COCc1[nH][nH]c(=O)c1C=Nc1ccc(F)cc1F` is lower in inhibition: 5.7% for the first, -10% for the second.

Compared with `CN(c1ccccc1)c1ccc(/C=c2\s/c(=C(/C#N)C(=O)C(C)(C)C)n(Cc3ccco3)c2=O)cc1`, `CC(C)=C(NC(=O)c1ccco1)C(=O)NCCc1nc2ccccc2[nH]1` is lower in inhibition: 41.9% for the first, -29.7% for the second.

Compared with `CCCS(=O)(=O)N1CCCC(C(=O)N2CCN(c3ccccc3)CC2)C1` (centres undefined), `CCC(C)(C(=O)NC1CCCCC1)N(C)C(=O)c1ccc2c(c1)OCO2` (centres undefined) is lower in inhibition: -1.6% for the first, -1.7% for the second.

First: CCCOc1cccc(C(=O)Nc2nnn(CCC)n2)c1
Second: CC(C)OCCCNC(=O)C1CC(=O)N(C2CCCCCCC2)C1 (centres undefined)
The inhibition of the first is higher: 38.6% for the first, -4.2% for the second.

`S=c1[nH]nc2c3c4c(sc3ncn12)CCCC4` was tested, and the inhibition was 20.5%.

For `C=CCNc1nc(N)c(C(=C(C#N)C#N)c2ccccc2)s1`, the inhibition was 69.6% (active).
For `CCCCOc1ccc(Cl)cc1CSc1nncn1N`, the inhibition was 74.2% (active).
With `COC(=O)c1c(-c2cccs2)csc1NC(=O)CSc1ncnc2sc(C)c(C)c12` the inhibition was 76.2% (active).
For `CCOC(=O)CSc1nc2c(sc(=S)n2CCc2ccccc2)c(=O)n1Cc1ccco1`, the inhibition was 66.9% (active).
With `CN(C)c1ccc(/C=C2\NC(=S)N(Cc3ccccc3)C2=O)cc1` the inhibition was 66.2% (active).
In the case of `N/C(=N\OC(=O)c1cc(-c2ccccc2)nc2ccccc12)c1ccncc1`, the inhibition is reported as 97.7% (active).
`COc1cccc(-c2nc3cc(C)ccc3o2)c1` was tested, and the inhibition was 53.3% (active).
For `CSc1ccc(S(=O)(=O)Nc2cccc(F)c2)cc1`, the inhibition was 93.8% (active).
`CCOC(=O)c1nnn(CC(=O)Nc2cccc(F)c2)c1C(=O)OCC` was tested, and the inhibition was 60.3% (active).
In the case of `CCOC(=O)c1cccc(NC(=O)CCn2nnc3ccccc32)c1`, the inhibition is reported as 53.3% (active).
With `CCSc1ccccc1C(=O)NCc1ccc(OC)cc1` the inhibition was 53.8% (active).
For `N#CC1=C(N)C(C#N)(C#N)[C@H](c2ccsc2)[C@H]2COCC=C12`, the inhibition was 61.4% (active).
For `O=C(Nc1ccc(Br)cc1)c1cccc(NC(=O)C2C3CC4OC(=O)C2C4C3)c1` (centres undefined), the inhibition was 66.4% (active).
`Fc1ccc2nc(-c3ccccc3)nc(SCc3nnc(-c4ccccc4)o3)c2c1` was tested, and the inhibition was 76.7% (active).
`CC(C)(CSc1nncn1/N=C/c1ccco1)NS(=O)(=O)c1ccc(Cl)cc1` was tested, and the inhibition was 61.2% (active).
For `CCOC(=O)C(CCOc1cccc(CC)c1)C(=O)OCC`, the inhibition was 57% (active).
For `N#CC(C(=O)c1ccc(S(=O)(=O)N2CCCCCC2)cc1)c1nc2ccccc2[nH]1` (centres undefined), the inhibition was 67.8% (active).
In the case of `CCOC(=O)c1sc(N(Cc2ccccc2)C(=O)CN2C(=O)CN(C)C2=O)nc1C`, the inhibition is reported as 57.9% (active).
`c1ccc(Nc2nc(N3CCOCC3)c3ccccc3n2)cc1` was tested, and the inhibition was 56.9% (active).
For `CC(C)(C)NC(=O)c1cc(NC(=O)c2ccco2)cc(NC(=O)c2ccco2)c1`, the inhibition was 64.8% (active).
